Results taken from the supplement of paper PMC11732987, “Enantioselective OTUD7B fragment discovery through chemoproteomics screening and high-throughput optimisation” (Communications Chemistry, 2025).

Tests used:
Assay in all cases: log2 ratio of Biotin-Ahx-Ub-VS probe labelling (fragment/DMSO); higher = less target engagement (more negative = stronger competition), active = hit call of the paper (q ≤ 0.05, log2 ratio ≤ -1)
Settings in all cases: compound concentration: 200 uM; treatment time: 3 h
USP19 = molecular target: T1, USP19 (UniProt O94966)
T1 sequence (whole entry): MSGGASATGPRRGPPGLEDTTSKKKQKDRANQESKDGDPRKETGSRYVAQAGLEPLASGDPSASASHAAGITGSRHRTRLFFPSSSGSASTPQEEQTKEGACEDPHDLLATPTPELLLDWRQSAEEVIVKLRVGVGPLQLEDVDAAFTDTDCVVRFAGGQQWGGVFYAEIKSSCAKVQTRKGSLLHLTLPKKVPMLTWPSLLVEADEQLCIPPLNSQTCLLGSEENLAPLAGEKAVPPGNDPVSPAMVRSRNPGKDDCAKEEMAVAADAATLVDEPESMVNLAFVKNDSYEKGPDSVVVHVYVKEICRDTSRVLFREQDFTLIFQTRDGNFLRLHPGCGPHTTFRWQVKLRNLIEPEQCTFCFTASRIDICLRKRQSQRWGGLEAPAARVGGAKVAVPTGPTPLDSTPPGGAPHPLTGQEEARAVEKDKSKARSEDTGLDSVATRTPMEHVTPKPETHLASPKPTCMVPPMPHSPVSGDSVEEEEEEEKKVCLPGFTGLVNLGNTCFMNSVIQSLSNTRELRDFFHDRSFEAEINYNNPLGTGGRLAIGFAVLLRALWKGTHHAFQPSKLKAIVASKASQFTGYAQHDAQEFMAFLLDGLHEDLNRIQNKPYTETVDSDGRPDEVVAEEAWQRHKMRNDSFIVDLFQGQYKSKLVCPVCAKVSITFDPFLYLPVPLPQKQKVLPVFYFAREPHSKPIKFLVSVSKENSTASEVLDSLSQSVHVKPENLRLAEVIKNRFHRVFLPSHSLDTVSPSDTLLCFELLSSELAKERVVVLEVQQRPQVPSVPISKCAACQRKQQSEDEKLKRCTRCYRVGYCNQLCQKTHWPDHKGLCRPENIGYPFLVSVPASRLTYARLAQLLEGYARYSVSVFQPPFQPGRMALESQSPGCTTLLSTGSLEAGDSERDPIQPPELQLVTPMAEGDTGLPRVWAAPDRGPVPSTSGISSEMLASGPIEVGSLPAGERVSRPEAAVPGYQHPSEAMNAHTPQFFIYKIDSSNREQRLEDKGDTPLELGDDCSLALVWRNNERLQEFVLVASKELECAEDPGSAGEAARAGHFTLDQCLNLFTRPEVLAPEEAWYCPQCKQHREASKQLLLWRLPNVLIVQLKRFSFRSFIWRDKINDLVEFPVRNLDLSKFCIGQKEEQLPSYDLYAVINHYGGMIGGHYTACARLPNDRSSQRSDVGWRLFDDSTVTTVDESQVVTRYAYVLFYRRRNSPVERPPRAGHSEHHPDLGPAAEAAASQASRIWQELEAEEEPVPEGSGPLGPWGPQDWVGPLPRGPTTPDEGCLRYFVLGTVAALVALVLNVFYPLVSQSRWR
Summary of the method: (§1)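 HEK293T lysate (495 µg per sample, in Tris/CHAPS/IGEPAL buffer with protease inhibitors) was treated in triplicate with fragment at 200 µM or with DMSO for 3 h. It was then treated with Biotin-Ahx-Ub-VS (0.5 µM final) for 1 h. Labelled DUBs were NeutrAvidin-enriched, digested with LysC and trypsin, and run by diaPASEF LC-MS/MS. Spectronaut label-free quantities were global-median-normalised. Values are average log2 ratios fragment/DMSO by unpaired t-test, using proteins with ≥2 unique peptides.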

USP24 = USP24 (UniProt Q9UPU5)
Summary of the method: as §1

USP25 = molecular target: T2, USP25 (UniProt Q9UHP3)
T2 sequence (whole entry): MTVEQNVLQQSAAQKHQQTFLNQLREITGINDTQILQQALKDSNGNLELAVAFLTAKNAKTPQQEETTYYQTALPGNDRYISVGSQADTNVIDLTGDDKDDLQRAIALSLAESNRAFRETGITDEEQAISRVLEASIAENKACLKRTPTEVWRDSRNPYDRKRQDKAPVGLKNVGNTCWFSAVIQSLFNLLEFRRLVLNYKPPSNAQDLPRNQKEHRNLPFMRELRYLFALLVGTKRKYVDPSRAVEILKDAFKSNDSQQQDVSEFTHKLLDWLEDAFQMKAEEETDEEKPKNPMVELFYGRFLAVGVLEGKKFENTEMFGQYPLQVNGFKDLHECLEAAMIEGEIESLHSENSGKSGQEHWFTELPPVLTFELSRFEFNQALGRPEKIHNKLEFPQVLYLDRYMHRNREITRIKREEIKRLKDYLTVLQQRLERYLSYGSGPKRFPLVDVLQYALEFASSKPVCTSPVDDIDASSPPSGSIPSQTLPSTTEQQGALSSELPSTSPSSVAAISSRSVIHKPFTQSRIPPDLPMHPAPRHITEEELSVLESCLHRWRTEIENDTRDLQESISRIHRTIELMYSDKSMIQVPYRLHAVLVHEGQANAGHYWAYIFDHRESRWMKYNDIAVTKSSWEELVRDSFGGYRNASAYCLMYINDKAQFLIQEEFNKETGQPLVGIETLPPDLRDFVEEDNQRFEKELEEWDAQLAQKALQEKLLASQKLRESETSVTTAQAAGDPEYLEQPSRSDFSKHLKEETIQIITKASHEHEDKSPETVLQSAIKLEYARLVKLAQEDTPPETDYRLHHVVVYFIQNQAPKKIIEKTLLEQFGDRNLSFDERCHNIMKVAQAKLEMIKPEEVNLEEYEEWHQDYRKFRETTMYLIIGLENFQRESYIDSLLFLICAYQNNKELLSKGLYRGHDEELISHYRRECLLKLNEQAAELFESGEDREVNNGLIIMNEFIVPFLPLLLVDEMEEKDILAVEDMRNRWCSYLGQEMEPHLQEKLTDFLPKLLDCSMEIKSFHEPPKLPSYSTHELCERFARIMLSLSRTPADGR
Summary of the method: as §1

USP28 = molecular target: T3, USP28 (UniProt Q96RU2)
T3 sequence (whole entry): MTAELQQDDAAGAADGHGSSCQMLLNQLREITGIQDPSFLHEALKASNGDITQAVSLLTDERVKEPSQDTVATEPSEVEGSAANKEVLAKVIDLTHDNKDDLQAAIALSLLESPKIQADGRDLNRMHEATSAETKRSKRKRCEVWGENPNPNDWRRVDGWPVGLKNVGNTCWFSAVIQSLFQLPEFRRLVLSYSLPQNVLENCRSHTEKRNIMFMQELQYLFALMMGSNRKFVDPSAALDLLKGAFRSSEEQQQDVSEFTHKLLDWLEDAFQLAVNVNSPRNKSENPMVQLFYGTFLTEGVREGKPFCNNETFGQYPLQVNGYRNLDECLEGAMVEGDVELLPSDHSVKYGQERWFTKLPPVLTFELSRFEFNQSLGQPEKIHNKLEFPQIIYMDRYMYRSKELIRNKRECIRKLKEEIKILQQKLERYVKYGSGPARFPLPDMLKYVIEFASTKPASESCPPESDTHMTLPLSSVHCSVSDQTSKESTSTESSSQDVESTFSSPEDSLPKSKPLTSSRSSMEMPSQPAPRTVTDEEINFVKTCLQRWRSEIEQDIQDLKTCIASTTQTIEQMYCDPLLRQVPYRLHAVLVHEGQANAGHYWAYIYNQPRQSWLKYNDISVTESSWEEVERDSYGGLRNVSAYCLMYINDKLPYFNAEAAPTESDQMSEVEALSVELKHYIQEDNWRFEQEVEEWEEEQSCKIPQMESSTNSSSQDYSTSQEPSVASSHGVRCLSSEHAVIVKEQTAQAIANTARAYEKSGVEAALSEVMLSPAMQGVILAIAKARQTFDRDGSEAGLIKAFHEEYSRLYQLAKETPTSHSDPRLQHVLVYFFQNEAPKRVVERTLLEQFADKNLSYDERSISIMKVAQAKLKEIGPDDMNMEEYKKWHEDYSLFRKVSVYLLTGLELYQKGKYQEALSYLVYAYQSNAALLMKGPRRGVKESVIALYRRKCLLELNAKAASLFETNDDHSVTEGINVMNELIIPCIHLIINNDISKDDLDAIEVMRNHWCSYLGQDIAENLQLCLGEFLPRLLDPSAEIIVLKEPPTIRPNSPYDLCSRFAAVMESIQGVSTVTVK
Summary of the method: as §1

Measured: log2 ratio of Biotin-Ahx-Ub-VS probe labelling

USP24, sequence (Q9UPU5 whole entry): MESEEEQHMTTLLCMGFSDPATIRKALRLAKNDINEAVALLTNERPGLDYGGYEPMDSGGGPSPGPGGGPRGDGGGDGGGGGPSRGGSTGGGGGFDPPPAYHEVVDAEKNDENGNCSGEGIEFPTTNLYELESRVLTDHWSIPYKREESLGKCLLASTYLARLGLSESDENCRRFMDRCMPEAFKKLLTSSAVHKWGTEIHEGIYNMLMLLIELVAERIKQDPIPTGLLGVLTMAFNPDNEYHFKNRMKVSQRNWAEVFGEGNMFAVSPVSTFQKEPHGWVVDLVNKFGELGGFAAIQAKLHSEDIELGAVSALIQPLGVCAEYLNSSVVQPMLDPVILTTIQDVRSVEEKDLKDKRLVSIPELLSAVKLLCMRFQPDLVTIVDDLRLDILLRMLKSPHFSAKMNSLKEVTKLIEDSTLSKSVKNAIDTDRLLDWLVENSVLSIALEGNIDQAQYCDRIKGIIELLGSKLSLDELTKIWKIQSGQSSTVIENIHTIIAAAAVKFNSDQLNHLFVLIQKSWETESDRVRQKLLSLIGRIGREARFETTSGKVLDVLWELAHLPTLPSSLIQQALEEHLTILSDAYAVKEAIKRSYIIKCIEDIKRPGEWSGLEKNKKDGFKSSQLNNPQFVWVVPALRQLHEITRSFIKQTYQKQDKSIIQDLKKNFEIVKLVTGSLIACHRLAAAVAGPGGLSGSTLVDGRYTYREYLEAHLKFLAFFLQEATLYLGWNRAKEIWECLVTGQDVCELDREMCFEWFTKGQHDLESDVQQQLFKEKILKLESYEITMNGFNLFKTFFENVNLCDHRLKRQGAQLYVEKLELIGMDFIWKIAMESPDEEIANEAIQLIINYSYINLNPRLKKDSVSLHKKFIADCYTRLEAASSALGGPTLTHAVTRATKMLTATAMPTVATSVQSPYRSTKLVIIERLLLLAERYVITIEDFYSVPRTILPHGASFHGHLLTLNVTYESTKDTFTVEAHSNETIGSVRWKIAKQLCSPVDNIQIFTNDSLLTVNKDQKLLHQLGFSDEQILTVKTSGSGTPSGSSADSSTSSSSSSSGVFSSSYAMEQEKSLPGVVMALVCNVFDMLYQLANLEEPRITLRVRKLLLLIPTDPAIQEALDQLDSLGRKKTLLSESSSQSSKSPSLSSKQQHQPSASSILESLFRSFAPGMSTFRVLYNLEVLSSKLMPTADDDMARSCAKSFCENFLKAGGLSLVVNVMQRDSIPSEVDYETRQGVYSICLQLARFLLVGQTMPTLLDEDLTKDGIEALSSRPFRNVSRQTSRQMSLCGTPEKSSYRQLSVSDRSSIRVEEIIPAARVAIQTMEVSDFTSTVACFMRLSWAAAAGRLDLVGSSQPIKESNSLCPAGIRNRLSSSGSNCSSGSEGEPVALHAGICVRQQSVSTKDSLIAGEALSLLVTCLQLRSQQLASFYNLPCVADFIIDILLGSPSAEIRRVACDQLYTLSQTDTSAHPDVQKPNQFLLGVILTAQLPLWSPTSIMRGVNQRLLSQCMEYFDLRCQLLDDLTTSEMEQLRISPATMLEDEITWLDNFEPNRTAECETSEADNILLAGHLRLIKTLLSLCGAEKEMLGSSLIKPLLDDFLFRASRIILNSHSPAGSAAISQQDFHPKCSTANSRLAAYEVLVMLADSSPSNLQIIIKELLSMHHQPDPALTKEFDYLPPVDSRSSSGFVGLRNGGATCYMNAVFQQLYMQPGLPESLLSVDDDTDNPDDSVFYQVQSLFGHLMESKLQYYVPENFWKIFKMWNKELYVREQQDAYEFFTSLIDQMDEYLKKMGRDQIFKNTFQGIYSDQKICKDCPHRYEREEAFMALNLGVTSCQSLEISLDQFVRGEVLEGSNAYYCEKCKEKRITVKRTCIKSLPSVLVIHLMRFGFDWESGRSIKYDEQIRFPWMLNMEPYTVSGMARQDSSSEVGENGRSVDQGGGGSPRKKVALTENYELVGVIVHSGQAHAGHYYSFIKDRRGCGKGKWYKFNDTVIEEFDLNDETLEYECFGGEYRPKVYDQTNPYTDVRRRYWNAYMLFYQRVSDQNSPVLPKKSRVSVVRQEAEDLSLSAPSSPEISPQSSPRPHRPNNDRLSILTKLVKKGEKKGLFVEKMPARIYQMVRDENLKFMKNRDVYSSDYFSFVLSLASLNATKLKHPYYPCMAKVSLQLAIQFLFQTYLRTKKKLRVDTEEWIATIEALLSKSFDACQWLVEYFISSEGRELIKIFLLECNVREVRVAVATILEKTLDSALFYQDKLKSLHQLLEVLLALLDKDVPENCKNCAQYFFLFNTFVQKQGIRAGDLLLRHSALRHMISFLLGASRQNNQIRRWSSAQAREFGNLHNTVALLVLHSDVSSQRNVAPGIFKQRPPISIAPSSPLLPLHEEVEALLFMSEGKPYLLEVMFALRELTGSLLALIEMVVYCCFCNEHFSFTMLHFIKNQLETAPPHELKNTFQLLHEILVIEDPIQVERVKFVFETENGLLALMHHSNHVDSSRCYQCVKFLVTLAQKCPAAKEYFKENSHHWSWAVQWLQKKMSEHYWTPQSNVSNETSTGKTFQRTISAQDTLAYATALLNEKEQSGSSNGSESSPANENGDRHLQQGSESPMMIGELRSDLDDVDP

Cc1nc(-c2cccc(NC(=O)CCl)c2)cs1
inactive: USP19 -0.375 | USP24 -0.903 | USP25 -0.554 | USP28 -0.634
